The campaign covered roughly 310,000 compounds. About 14,000 (4.5%) showed an effect of 50% or more. The effect is printed as a negative number. Only a selection was taken, and strong results are over-represented in it overall.

The record followed here is publication PMC4336329 (PLoS ONE, 2015).
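Note: peak tail current of the secondary pulse compared with the same well before compound.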

For this assay, the target named is human ether-à-go-go-related gene (hERG) potassium channel (human, UniProt Q12809). Put plainly: primary screen, population patch clamp on CHO cells stably expressing hERG; higher = less effect of the substance.
human ether-à-go-go-related gene (hERG) potassium channel, sequence (Q12809 whole entry, looked up): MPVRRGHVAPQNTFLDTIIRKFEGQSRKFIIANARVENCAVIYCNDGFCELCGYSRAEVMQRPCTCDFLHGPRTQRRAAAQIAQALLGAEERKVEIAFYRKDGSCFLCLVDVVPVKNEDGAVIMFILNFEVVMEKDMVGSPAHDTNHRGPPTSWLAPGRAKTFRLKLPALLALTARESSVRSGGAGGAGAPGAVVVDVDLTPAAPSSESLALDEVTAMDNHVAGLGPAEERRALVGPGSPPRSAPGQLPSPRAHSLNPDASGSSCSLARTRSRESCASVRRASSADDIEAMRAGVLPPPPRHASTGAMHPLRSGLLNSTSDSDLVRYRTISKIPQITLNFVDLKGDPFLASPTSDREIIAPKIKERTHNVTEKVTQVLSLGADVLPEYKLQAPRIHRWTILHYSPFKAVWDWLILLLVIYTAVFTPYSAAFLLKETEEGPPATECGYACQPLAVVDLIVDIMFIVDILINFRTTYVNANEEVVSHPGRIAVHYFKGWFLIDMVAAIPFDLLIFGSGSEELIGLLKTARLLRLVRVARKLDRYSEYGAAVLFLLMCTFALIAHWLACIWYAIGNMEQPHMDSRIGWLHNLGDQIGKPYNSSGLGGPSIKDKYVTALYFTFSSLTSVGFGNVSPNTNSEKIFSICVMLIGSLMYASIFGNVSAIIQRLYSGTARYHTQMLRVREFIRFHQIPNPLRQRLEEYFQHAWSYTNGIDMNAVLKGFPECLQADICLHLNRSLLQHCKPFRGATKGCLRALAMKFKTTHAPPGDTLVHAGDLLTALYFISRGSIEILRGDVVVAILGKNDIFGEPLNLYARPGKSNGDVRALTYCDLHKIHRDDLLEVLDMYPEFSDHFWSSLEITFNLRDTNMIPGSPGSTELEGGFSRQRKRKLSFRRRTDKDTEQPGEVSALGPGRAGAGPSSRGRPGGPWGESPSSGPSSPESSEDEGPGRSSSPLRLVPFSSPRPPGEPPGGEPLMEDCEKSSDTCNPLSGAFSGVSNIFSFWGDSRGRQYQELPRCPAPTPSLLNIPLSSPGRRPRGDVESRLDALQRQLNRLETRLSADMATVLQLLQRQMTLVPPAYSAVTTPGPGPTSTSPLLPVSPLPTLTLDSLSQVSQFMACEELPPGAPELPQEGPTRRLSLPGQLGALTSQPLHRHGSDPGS
Consider `Br.Cn1c(=N)n(CC(=O)c2ccc(F)cc2)c2ccccc21`, for which the “hERG current change (%, negative = inhibition) at 10uM” value was -23.2%.

Take `CC1(c2nnc(-c3cccc(Cl)c3)o2)CC(c2ccc(F)cc2)=NO1` (stereo not shown): the “hERG current change (%, negative = inhibition) at 10uM” value came out at -8.47%.

With `COc1cccc(C(=O)C2CCCN(Cc3cnn(C(C)C)c3)C2)c1` (stereo not shown), the “hERG current change (%, negative = inhibition) at 10uM” value is reported as -43.6%.

For the molecule `CCOc1ccc(S(=O)(=O)N2CCc3ccccc3C2)cc1`, the “hERG current change (%, negative = inhibition) at 10uM” value is on record as 9.5%.

In the case of `O=C(COC(=O)CNC(=O)c1sc2ccccc2c1Cl)Nc1c(Cl)cc(Cl)cc1Cl`, the “hERG current change (%, negative = inhibition) at 10uM” value stood at 15.6%.

With `CCOCC(=O)Nc1ccc2c(c1)OCCO2`, the “hERG current change (%, negative = inhibition) at 10uM” value came out at 19.6%.

As for `CNS(=O)(=O)c1cccc(C(=O)NCC2(N3CCOCC3)CCCCC2)c1`, the “hERG current change (%, negative = inhibition) at 10uM” value was found to be 9.92%.

As for `CCC(C)c1ccccc1OCCCN(C)Cc1ccccc1` (stereo not shown), the “hERG current change (%, negative = inhibition) at 10uM” value is listed as -27%.

As for `CC(CN(C)Cc1nc(Cc2cccc(C(F)(F)F)c2)no1)CN1CCCC1` (stereo not shown), the “hERG current change (%, negative = inhibition) at 10uM” value was -63.2%.

`Cc1ccccc1C(=O)c1cccn1CC(=O)NCCCN1CC(C)CC(C)C1` (stereo not shown): the “hERG current change (%, negative = inhibition) at 10uM” value is listed as -72.1%.

For the molecule `CCC1(C)Cc2c(sc3nnn(CC(=O)Nc4ccccc4C)c(=O)c23)CO1` (stereo not shown), the “hERG current change (%, negative = inhibition) at 10uM” value is -58.4%.

On to `CC1CCN(C2(O)C(=O)Nc3ccc(Br)cc32)CC1` (stereo not shown), for which the “hERG current change (%, negative = inhibition) at 10uM” value is given as 19.4%.

For `O=C(c1cc2ccccc2oc1=O)N(Cc1ccco1)CC1CCCO1` (stereo not shown), the “hERG current change (%, negative = inhibition) at 10uM” value is listed as 6.96%.

Take `COc1ccccc1C(=O)Nc1c2c(nn1-c1ccc([N+](=O)[O-])cc1)CS(=O)(=O)C2`: the “hERG current change (%, negative = inhibition) at 10uM” value is given as 11.7%.

In the case of `CC(=O)c1cccc(NC(=O)CN2CCN(S(=O)(=O)/C=C/c3ccccc3)CC2)c1`, the “hERG current change (%, negative = inhibition) at 10uM” value is -53.9%.

Turning to `Cn1c(C(=O)NCc2cccnc2)cc2sc(Cl)cc21`, the “hERG current change (%, negative = inhibition) at 10uM” value is listed as -43.9%.

As for `COc1ccccc1NC(=O)CON=C(N)CC(=O)NC1CCCCC1`, the “hERG current change (%, negative = inhibition) at 10uM” value came to -1.99%.

With `CCCCn1c(SCc2ccccn2)nc2c1c(=O)n(C)c(=O)n2C`, the “hERG current change (%, negative = inhibition) at 10uM” value is given as -8.02%.

For the molecule `CN(C)CC1CCCCC1OC(=O)c1ccc(Cl)cc1` (stereo not shown), the “hERG current change (%, negative = inhibition) at 10uM” value was -28.5%.

As for `Cc1ccc(NC(=O)c2ccc(CSc3nnnn3C)cc2)cc1`, the “hERG current change (%, negative = inhibition) at 10uM” value was -15.3%.

Consider `CCOc1ccc(C2=Nn3c(nnc3-c3ccco3)SC2)cc1`, for which the “hERG current change (%, negative = inhibition) at 10uM” value amounted to -10.7%.

Turning to `CCOC(=O)Cn1c(=N)n(CCOc2ccc(OC)cc2)c2ccccc21.Cl`, the “hERG current change (%, negative = inhibition) at 10uM” value was -56.4%.

Take `CCOC(=O)C1CCN(C(=O)COC(=O)C2CCN(S(=O)(=O)c3ccc(C)c(C)c3)CC2)CC1`: the “hERG current change (%, negative = inhibition) at 10uM” value is -3.24%.

Consider `CC1CCN(CC(=O)Nc2ccccc2-c2ccccc2)CC1`, for which the “hERG current change (%, negative = inhibition) at 10uM” value is -25.1%.

Consider `COCCN1CCC(CNCc2cn(-c3cc(C)ccc3C)nc2-c2ccccc2)C1` (stereo not shown), for which the “hERG current change (%, negative = inhibition) at 10uM” value is -18%.
